The values below come from PubChem BioAssay (NCATS).

The target in test [1] is Lysosomal acid glucosylceramidase (Homo sapiens) (UniProt P04062). Nature of the test: Glucocerebrosidase-p2 (AID 348; in the data active means potency below about 10 µM; further: potency means the concentration at half of the fitted maximal effect). Conditions: purified GBA, blue fluorogenic substrate, 40 min. In outline:
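Normal human glucocerebrosidase (0.2 nM) with blue fluorogenic substrate (80 uM final) in citrate/phosphate pH 5.9 with 10mM sodium taurocholate, 0.01% tween-20; 40 min RT, NaOH/glycine stop; fluorescence Ex 365/Em 440; AC50 from a titration from 0.6 nM upwards.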

Test [2] can be described thus: AP1 Signaling Pathway (AID 357; active means well fitted curve in either direction with a large enough effect, not every such curve was filed as active;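 further: ME-180 reporter cells stimulated with EGF at its EC50 level; on the % scale 0 is the no-effect control and ±100 the full control effect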). As to conditions: ME-180 AP-1-bla reporter, EGF-induced, beta-lactamase ratio, 5 h; at 7.69 µM (top of the series) unless noted. In outline:
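AP-1-bla ME-180 cells, Opti-MEM + 0.5% dialyzed FBS, plated overnight 37 °C. Cpd titration + EC50 EGF, 5 h 37 °C. CCF4 2.5 h RT; ex 405, em 460/530 ratio → %activity, AC50.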

Test [3] addresses Cytochrome P450 1A2 (Homo sapiens) (UniProt P05177). Description: p450-cyp1a2 (AID 410; calls by dose curve; further: potency means the concentration at half of the fitted maximal effect). Conditions: recombinant CYP1A2, luciferin-ME demethylation, luminescence; series mostly up to 57 µM. A digest of the protocol: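 20nM CYP1A2, 100uM Luciferin-ME (=Km), 100mM KPO4; cpd 10 min RT; +NADPH regen, 60 min RT; stop/detect 20 min; luminescence. Normalized to furafylline 57 uM = full inhibition.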

Test [4] is described as follows: NFAT Signaling Pathway (AID 444; active means well fitted curve in either direction with a large enough effect, not every such curve was filed as active;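 further: carbachol stimulus at about its EC50 of 1 µM final; on the % scale 0 is the no-effect control and ±100 the full control effect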). Conditions: Jurkat NFAT-bla M1, carbachol, beta-lactamase ratio, 5 h; at 7.69 µM (top of the series) unless noted. In outline: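 Jurkat cells with NFAT-driven β-lactamase reporter and co-expressed M1 receptor, stimulated with carbachol (final 1 uM, ~EC50), compound titration, 5 h at 37 °C. CCF4 loaded 1 h at RT; 460/530 nm ratio gave %activity and AC50.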

Test [5] is described as follows: Stat Signaling Pathway (AID 446; active means well fitted curve in either direction with a large enough effect, not every such curve was filed as active;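 further: ME-180 cervical cancer cells given 40 pM IL-6 alongside compound; SIE-controlled beta-lactamase reporter measured as 460/530 nm FRET emission ratio; on the % scale 0 is the no-effect control and ±100 the full control effect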). Conditions: ME-180 SIE beta-lactamase reporter, IL-6 stimulated, 5 h; at 7.69 µM (top of the series) unless noted. A digest of the protocol:
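Emission at 460 and 530 nm (excitation 405 nm) reports SIE-controlled beta-lactamase in ME-180 cells. Cells received compound with 40 pM IL-6 for 5 hrs at 37 C; data scaled between 300 pM IL-6 and 125 nM JAK-inhibitor controls.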

Test [6] addresses Glucocorticoid receptor (Homo sapiens) (UniProt P04150). Description: GR-GFP Redistribution (AID 450;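 active means compounds whose dose series gives a full or clear partial fitted curve of increased nuclear translocation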; further: potency means the concentration at half of the fitted maximal effect). Conditions: U2OS GR-GFP nuclear translocation, laser cytometry, 2 h.
Test [7] has the same target. Description: GR-EFC Redistribution (AID 451; calls by dose curve; further: potency means the concentration at half of the fitted maximal effect). As to conditions: CHO-K1 GR-EFC translocation, beta-gal luminescence, 2 h. In outline: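 CHO-K1 cells expressing nuclear EA and GR-ED fragments of b-gal; compounds titrated up to 46 uM final, 2 h at 37 C. GR nuclear translocation read as complemented b-gal luminescence after 1 h RT detection.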
Test [8] deals with Mitogen-activated protein kinase 10 (Mus musculus) (UniProt Q61831). Nature of the test: JNK3 AlphaScreen Assay (AID 530; active means well fitted curve in either direction with a large enough effect, not every such curve was filed as active;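 further: kinase came from lysate of stimulated human HepG2 cells; signal reports phosphorylation of biotinylated GST-cJun 1-79 at Ser73 with 10 µM ATP; on the % scale 0 is the no-effect control and ±100 the full control effect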). As to conditions: JNK3 lysate, c-Jun phosphorylation; series mostly up to 57.1 µM. In outline: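 HepG2 lysate (IL-1b/TNFa pre-activated) + biotin-GST-cJun 1-79 + anti-pSer73 cJun; cpd titration, 15 min RT; ATP 10 uM start; Tris pH 7.6, MgCl2, DTT, vanadate; beads in EDTA buffer; AlphaScreen.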
On the technique in general: Alpha assays give light when donor and acceptor beads are brought close together.

For test [9], the target named is Cytochrome P450 3A4 (Homo sapiens) (UniProt P08684). Description: qHTS Assay for Activators of Cytochrome P450 3A4 (AID 885). Further: nearly all actives have a fitted effect of over 65% in size. As to conditions: recombinant CYP3A4, Luciferin-PPXE luminescence, 60 min; series mostly up to 57.1 µM. In outline:
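Activators are scored by enhanced luminescence from CYP3A4 conversion of luciferin-PPXE (25uM, equal to KM) to luciferin, after 60 min at RT with an NADPH-regenerating system.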

Test [10] is described as follows: qHTS Assay for Lipid Storage Modulators (AID 1519; calls by dose curve). As to conditions: Drosophila S3 cells, BODIPY lipid droplet/cell ratio, laser cytometry, cells loaded with oleic acid; for activity change, negative = inhibition: at 57.5 µM (top of the series). In outline: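 Cells seeded at 5,000 per well were treated with compounds over a concentration series and loaded with oleic acid (400 uM, as added). Lipid droplet fluorescence (488 nm excitation, 500-530 nm channel) was read by laser-scanning cytometry and normalized to 20 uM Triacsin C.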
Background: In qHTS, concentration-response curves come from the screen itself.

The target in test [11] is Dual specificity protein kinase CLK4 (Homo sapiens) (UniProt Q9HAZ1). Nature of the test: qHTS Assay for Inhibitors of CDC-like Kinase 4 (Kinase-Glo Assay) (AID 1770). Further: nearly all actives have a fitted effect of over 65% in size. Further: potency means the concentration at half of the fitted maximal effect. Conditions: recombinant Clk4, Kinase-Glo ATP depletion luminescence; series mostly up to 66.7 µM. A digest of the protocol: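 Inhibition was judged from remaining ATP, measured by Ultra-Glo luciferase bioluminescence after Clk4 (25 nM) had acted on RS peptide at 1 uM ATP for 4.5 hours, room temperature.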
Chain of Dual specificity protein kinase CLK4 (Homo sapiens) (Q9HAZ1 whole entry, looked up): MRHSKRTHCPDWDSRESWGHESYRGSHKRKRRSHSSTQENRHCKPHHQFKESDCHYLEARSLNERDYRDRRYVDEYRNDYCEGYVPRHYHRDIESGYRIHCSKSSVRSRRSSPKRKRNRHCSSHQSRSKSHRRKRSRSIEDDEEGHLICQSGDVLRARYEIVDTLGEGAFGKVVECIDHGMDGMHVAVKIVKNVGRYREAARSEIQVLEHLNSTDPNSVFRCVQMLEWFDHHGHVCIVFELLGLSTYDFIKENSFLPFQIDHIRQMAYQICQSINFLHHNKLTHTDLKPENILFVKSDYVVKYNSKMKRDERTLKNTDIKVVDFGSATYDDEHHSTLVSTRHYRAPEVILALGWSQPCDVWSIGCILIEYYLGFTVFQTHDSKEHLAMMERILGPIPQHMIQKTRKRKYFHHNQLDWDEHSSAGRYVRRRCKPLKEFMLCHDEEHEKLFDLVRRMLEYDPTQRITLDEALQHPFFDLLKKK

Test [12] has the same target. Description: qHTS Assay for Inhibitors of CDC-like Kinase 4 (ADP-Glo Assay) (AID 1771). Further: nearly all actives have a fitted effect of over 70% in size. Further: potency means the concentration at half of the fitted maximal effect. Conditions: recombinant CLK4, ADP-Glo luminescence; series mostly up to 80 µM. A digest of the protocol:
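25 nM Clk4, 100 uM RS peptide, 1 uM ATP (final); 2 mM MgCl2, 0.5 mM EGTA, 2.5 mM DTT, 0.01% Triton X-100; 1 hr RT. ADP-Glo readout: ATP depletion 45 min, conversion/luciferase 30 min, luminescence.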

Test [13] shares this target. Nature of the test: qHTS Assay for Inhibitors of CDC-like Kinase 4 (ADP-FP Assay) (AID 1795). Further: nearly all actives have a fitted effect of over 60% in size. Further: potency means the concentration at half of the fitted maximal effect. Conditions: Transcreener ADP fluorescence polarization; series mostly up to 50 µM. In outline:
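Inhibition of ADP formation by 6.25 nM Clk4 is measured using 1 uM ATP and 100 uM RS repeat peptide over one hour. Produced ADP displaces a fluorescent tracer from antibody, lowering polarization.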

The target in test [14] is Ubiquitin carboxyl-terminal hydrolase 1 (Homo sapiens) (UniProt O94782). Nature of the test: Inhibitors of USP1/UAF1: Pilot qHTS (AID 504865). Further: nearly all actives have a fitted effect of over 35% in size. Further: potency means the concentration at half of the fitted maximal effect. Conditions: purified USP1/UAF1, Ub-rhodamine cleavage fluorescence; series mostly up to 54.9 µM. A digest of the protocol: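 Kinetic fluorescence assay: 1nM USP1/UAF1, 15 min compound preincubation, then 150nM Ub-Rho; 480/540 nm.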
Chain of Ubiquitin carboxyl-terminal hydrolase 1 (Homo sapiens) (O94782 whole entry, looked up): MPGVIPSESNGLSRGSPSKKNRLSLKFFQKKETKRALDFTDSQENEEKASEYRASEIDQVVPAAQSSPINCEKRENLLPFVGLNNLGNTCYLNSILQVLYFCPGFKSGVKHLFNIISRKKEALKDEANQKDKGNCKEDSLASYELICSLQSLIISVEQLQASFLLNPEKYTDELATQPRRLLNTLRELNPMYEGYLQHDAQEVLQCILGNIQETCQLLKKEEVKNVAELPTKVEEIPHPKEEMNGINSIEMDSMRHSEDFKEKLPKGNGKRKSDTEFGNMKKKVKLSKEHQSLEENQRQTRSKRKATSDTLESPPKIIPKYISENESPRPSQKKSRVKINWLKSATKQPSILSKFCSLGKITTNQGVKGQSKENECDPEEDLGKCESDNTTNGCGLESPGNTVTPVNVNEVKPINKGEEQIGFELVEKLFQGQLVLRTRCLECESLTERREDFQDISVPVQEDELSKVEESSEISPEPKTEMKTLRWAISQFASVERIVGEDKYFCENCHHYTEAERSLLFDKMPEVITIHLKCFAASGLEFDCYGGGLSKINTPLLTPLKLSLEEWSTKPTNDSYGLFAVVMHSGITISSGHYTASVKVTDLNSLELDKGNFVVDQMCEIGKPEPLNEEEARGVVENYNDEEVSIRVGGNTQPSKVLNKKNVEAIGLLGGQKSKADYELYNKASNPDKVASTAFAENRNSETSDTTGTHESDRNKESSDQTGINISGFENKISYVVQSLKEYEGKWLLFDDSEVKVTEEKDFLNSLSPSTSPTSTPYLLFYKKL

Test [15] can be described thus: qHTS Assay for Identification of Small Molecule Agonists for Hypoxia Response Element Signaling Pathway (AID 914; active means well fitted activation curve with a large enough effect in the signal ratio, with a control signal flat, not every such curve was filed as active; the % refers to the signal ratio; further: % of control where 0% means no effect). As to conditions: ME-180 (cervical carcinoma) HRE-bla reporter, beta-lactamase ratio, CoCl2, 17 h; activation: stronger effect = higher value. A digest of the protocol: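 Read-out: CCF4 FRET ratio of 460nm to 530nm emission (excitation 405nm) after 2.5 hours at room temperature, taken from HRE-bla ME-180 cells that had been exposed to compound and EC50 CoCl2 for 17 hours.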

For test [16], the target named is 3',5'-cyclic-AMP phosphodiesterase 4B (Homo sapiens) (UniProt Q07343). Description: qHTS Assay for Inhibitors of PDE-IV (AID 607; active means well fitted activation curve with a large enough effect in the main read-out, with a control signal flat, not every such curve was filed as active; further: % of control where 0% means no effect). As to conditions: HEK293 ACTOne CNG channel cells, membrane potential fluorescence; series mostly up to 22.9 µM. In outline:
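The readout is membrane depolarisation from a cAMP-sensing CNG channel, detected with a potential dye at ex 535/em 590. Cells were HEK293-derived (endogenous PDE-IV) at 1000 cells/well, titrated up to 22.9 uM final.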

The mark [17] stands for this setting: measured here: cell count channel max response.
[18] abbreviates: measured here: lipid channel max response.

Records with an inconclusive call do not appear. Calls of active or inactive are those of the source. Unless noted, the call rests on the fitted dose curve; in most records, active means well fitted curve in the direction sought with a large enough effect; inconclusive means small, poorly fitted or top-dose-only effect, or another doubt; inactive means no such curve, though single readings can be large; an effect the other way counts as inactive or inconclusive.

Chain of Cytochrome P450 1A2 (Homo sapiens) (P05177 whole entry, looked up): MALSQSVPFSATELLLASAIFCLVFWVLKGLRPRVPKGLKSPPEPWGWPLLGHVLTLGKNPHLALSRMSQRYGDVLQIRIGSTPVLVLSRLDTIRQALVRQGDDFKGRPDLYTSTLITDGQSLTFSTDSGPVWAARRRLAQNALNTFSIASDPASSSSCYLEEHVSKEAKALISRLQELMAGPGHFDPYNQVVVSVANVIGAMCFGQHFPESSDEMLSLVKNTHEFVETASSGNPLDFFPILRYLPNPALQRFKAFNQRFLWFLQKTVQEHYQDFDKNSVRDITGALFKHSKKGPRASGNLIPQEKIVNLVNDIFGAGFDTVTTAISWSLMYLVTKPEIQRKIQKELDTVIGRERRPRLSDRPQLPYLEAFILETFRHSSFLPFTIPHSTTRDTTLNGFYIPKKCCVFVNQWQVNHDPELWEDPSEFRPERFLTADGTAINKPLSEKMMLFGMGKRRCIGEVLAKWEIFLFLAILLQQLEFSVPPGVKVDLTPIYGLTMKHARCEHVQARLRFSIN
Chain of Glucocorticoid receptor (Homo sapiens) (P04150 whole entry, looked up, the tested form may be a part): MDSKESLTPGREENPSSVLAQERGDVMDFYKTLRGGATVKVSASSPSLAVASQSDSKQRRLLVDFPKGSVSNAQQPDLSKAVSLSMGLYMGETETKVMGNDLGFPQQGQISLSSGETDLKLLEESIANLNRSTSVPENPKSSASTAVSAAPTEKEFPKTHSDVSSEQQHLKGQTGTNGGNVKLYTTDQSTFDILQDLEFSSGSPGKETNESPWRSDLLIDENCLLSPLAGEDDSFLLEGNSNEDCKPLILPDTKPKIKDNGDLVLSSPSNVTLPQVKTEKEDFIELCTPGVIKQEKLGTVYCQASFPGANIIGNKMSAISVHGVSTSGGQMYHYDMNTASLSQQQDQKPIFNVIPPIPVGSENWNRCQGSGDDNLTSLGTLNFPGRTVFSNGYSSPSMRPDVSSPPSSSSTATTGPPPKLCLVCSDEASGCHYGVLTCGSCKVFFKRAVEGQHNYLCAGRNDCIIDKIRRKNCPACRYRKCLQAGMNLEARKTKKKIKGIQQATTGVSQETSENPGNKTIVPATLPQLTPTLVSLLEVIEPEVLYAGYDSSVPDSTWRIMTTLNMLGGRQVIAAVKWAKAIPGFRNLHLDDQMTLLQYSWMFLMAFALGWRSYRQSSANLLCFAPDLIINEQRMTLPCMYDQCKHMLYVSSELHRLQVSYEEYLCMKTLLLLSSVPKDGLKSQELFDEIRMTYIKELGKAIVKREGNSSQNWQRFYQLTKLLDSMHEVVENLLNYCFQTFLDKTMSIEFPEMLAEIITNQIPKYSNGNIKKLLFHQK
Chain of Cytochrome P450 3A4 (Homo sapiens) (P08684 whole entry, looked up): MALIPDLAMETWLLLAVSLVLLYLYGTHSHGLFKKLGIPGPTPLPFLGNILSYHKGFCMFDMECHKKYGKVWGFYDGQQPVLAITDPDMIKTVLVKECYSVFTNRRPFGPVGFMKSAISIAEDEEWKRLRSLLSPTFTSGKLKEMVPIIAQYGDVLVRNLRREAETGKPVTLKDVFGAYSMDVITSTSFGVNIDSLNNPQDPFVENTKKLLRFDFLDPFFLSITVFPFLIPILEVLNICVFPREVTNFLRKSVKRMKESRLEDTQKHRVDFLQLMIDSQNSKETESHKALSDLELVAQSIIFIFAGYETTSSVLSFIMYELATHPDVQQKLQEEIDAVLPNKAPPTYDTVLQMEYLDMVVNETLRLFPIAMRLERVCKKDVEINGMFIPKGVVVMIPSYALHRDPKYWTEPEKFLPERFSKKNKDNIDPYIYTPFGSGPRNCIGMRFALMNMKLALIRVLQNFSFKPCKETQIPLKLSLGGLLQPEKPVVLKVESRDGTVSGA
Chain of Lysosomal acid glucosylceramidase (Homo sapiens) (P04062 whole entry, looked up): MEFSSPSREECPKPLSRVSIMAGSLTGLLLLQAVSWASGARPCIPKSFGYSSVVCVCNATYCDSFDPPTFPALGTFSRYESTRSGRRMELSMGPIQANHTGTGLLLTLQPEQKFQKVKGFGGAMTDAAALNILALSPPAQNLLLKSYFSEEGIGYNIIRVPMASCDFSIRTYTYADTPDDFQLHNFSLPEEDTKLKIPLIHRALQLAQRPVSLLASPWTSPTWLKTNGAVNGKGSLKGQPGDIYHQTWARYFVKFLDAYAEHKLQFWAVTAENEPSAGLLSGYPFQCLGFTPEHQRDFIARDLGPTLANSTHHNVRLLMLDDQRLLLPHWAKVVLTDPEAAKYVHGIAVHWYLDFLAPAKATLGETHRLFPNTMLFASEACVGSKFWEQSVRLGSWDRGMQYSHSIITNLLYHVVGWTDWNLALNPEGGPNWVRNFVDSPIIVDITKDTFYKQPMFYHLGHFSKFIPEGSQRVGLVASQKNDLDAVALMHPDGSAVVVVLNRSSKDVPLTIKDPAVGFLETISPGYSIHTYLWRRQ
Chain of 3',5'-cyclic-AMP phosphodiesterase 4B (Homo sapiens) (Q07343 whole entry, looked up): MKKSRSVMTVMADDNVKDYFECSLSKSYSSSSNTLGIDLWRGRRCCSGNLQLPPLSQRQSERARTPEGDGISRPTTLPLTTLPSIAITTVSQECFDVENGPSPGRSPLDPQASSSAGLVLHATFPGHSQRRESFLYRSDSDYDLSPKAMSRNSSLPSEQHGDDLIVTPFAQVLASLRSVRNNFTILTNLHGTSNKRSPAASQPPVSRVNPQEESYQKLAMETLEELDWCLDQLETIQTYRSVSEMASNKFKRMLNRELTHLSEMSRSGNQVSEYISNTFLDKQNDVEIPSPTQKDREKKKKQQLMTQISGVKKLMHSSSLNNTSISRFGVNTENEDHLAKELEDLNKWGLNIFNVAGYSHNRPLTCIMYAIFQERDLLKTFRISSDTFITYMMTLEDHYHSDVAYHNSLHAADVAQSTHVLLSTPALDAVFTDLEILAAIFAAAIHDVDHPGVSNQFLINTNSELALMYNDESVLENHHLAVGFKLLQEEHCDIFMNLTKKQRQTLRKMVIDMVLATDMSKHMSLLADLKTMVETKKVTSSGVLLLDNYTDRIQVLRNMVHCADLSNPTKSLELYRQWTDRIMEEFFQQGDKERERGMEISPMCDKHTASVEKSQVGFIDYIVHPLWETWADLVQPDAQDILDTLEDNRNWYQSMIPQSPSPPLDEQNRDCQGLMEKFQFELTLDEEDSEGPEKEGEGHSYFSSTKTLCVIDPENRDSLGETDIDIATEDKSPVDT

Regarding `CN(C)Cc1ccccc1-c1nccc(Nc2ccc(F)cc2)n1`, the Potency was 10.8 µM (inactive) in [1], 3.16 µM (active) in test [3], > 46 µM (inactive) in test [6] and > 46 µM (inactive) in [7]. Besides, the activity change, negative = inhibition was 7.82% (inactive) in [2], -13.9% (inactive) in test [4] and 5.52% (inactive) in test [10]. Besides, the activity, negative = inhibition in [5] was -5.3% (inactive). For the same compound, the Potency entry in test [8], in [9], in [11], in test [12], in [13] and in [14] was “inactive” in each case. Besides, the max response in [10] (setting [17]) is 21.6%; in test [10] (setting [18]), 26.6%.

With `Cc1ccccc1-c1nc(N2CCOCC2)c2ccccc2n1`, the Potency was > 11.4 µM (inactive) in test [1]; 2 µM (active) in test [3]; > 46 µM (inactive) in [6]; > 46 µM (inactive) in [7]; 15.8 µM (active) in test [11]; 15.8 µM (active) in [12]. Further, the Potency is 12.6 µM (active) in test [13] and 28.2 µM (active) in [14]. Besides, the activity change, negative = inhibition in test [2] is 4.71% (inactive); in test [4], -2.19% (inactive); in test [10] it was 6.43% (inactive). Besides, in test [5], the activity, negative = inhibition is 4.23% (inactive). The Potency entry in [8] and in test [9] was “inactive” in each case. The activation in [15] was 11% (inactive). The values for the max response in test [10] (setting [17]) and in test [10] (setting [18]) were 31.7% and 38.9%, respectively.

For `COc1cccc(-c2nc(NC3CCNCC3)c3ccccc3n2)c1`, the Potency in test [1] was > 11.4 µM (inactive); in test [3], 12.6 µM (active); in test [7], > 46 µM (inactive); in test [11] it was 11.2 µM (active); in test [12], 11.2 µM (active); in [13] it was 12.6 µM (active). Also, the activity change, negative = inhibition in test [2] was 14.7% (inactive); in [4] it was 23.4% (inactive); in [10], 4.76% (inactive). The activity, negative = inhibition in test [5] was 5.39% (inactive). The Potency entry in test [8], in test [16], in test [9] and in test [14] was “inactive” in each case. The results for the max response in test [10] (setting [17]) and in test [10] (setting [18]) were 12.9% and 4.05%, respectively.

Take `CN1CCN(c2ncc3nc(-c4cccs4)c(=O)n(Cc4cccs4)c3n2)CC1`: the Potency in [1] is > 11.4 µM (inactive); in test [3], 15.8 µM (active); in [6] it was > 9.22 µM (inactive); in test [7] it was > 46 µM (inactive). In addition, the Potency entry in [16], in [9], in [11], in [12], in test [13] and in test [14] was “inactive” throughout. The activity change, negative = inhibition in [10] is -5.19% (inactive). Also, the max response was 2.92% in test [10] (setting [17]) and -4.19% in test [10] (setting [18]).

On to `COc1ccc(-c2nc3cnc(OC)nc3n(C[C@H]3CCCO3)c2=O)cc1`, for which the Potency in test [1] was > 11.4 µM (inactive); in test [6], > 9.22 µM (inactive); in test [7], > 46 µM (inactive). The figures for the activity change, negative = inhibition in [2], in test [4] and in [10] were -17.7% (inactive), 11.8% (inactive) and 0.324% (inactive), respectively. Also, the activity, negative = inhibition in test [5] was -12.4% (inactive). The Potency entry in [8], in [11], in [12], in test [13] and in [14] was “inactive” each time. Besides, the max response was determined as 2.19% in test [10] (setting [17]) and 1.25% in test [10] (setting [18]).

Consider `COCCn1c(=O)c(C)nc2cnc(Oc3cccc(Cl)c3)nc21`, for which the Potency is > 11.4 µM (inactive) in test [1], 12.6 µM (active) in test [3] and > 46 µM (inactive) in test [7]. The activity change, negative = inhibition was -12% (inactive) in test [2], 10.5% (inactive) in test [4] and 4.18% (inactive) in test [10]. Also, the activity, negative = inhibition in test [5] is -4.78% (inactive). In addition, the Potency result in test [8], in [9], in test [11], in [12], in [13] and in test [14] was “inactive” in each case. The max response stood at 15.1% in [10] (setting [17]) and 17.8% in [10] (setting [18]).
